Reference: PubChem BioAssay AID1863 (Southern Research Specialized Biocontainment Screening …, 2009)
In all, about 300,000 compounds went through this assay and about 480 (0.16%) were called active.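 Rule for the calls: active = inhibition over 29.93%, a cutoff 3 SD above the screen mean, later confirmed by dose response; inconclusive = inhibition over 29.93% but no dose response follow-up; inactive = inhibition at most 29.93% or unconfirmed.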 Not all results are given here. Results with a measured potency or affinity are listed apart.

Test: inhibitors of PhoP regulon expression, primary screen, Salmonella Typhimurium, GFP reporter (AID 1863);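 note: 0% = low Mg2+ inducing control and 100% = high Mg2+ repressing control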
Settings: S. Typhimurium PhoP-regulated promoter GFP reporter, 4 h; at 50 µM; active compounds read high

inhibition, inactive:
O=C(COc1ccc(Cl)cc1)Nc1ccc(C(=O)O)cc1NC(=O)COc1ccc(Cl)cc1 -0.41%
COc1cc(/C=C/C(=O)N(C)c2ccccc2C(=O)O)cc(OC)c1OC -9.48%
CC(C)Nc1cc(C(C)(C)C)nc2c(-c3ccccc3)cnn12 1.4%
CC(C)(C)c1cc(NCCCn2ccnc2)n2ncc(-c3ccccc3)c2n1 -5.57%
C[C@@H]1CN(Cc2nc(-c3cccs3)no2)C[C@H](C)O1 17.7%
COc1ccc(CC2NCCC3(O)CCCCC23)cc1 (centres undefined) -4.79%
CCOc1ccc(C(=O)Nc2ccc(C(=O)N3CCOCC3)cc2)c(OCC)c1 2.54%
CCCCC(CC)CNC(=O)C1CC=CCC1C(=O)O (centres undefined) -4.78%
Cc1cc2oc(C(=O)Nc3ccc(S(N)(=O)=O)cc3)c(C)c2cc1Cl 0.34%
COC(=O)c1ccc(Nc2c([N+](=O)[O-])ccc3nonc23)cc1 -2.08%
Cc1ccc(S(=O)(=O)N(C)C)cc1NC(=O)COC(=O)COc1ccc2c(c1)CCC2 -2.74%
Cc1cccc(Nc2nc3ccccc3s2)c1C 6.62%
Cc1cc(Nc2ccccc2)nc2cc(O)ccc12 60.3%
Cc1cc(N2CCC(C)CC2)nc2cccc(O)c12 11.4%
Cc1cc(Nc2ccccc2O)c2ccccc2n1 8.86%
CCOc1ccc(NC(=O)CSc2nc3cccnc3n2CCOC)cc1 8.6%
O=C(NC(=S)N1CCN(C/C=C/c2ccccc2)CC1)c1cccnc1 -1.23%
Cc1cc(C)n(-c2nc(NCCCN(C)C)c3c4c(sc3n2)CCCC4)n1 -3.42%
Cc1cc(C)n(-c2nc(NCCO)c3c4c(sc3n2)CCCC4)n1 1.98%
Cn1cc(C(=O)NCc2cccnc2)c(=O)c2cc(S(=O)(=O)N3CCCCCC3)ccc21 1.24%
CS(=O)(=O)N(Cc1ccc(C(=O)NCCSCc2ccco2)cc1)c1ccccc1 -4.62%
Cc1cccc(N2CCN(C(=O)c3ccnn3C)CC2)c1C 0.84%
CC(C)(C)NCC(O)CON=C1c2ccccc2-c2ccccc21 (centres undefined) -0.28%
COCCNCC(O)CON=C1c2ccccc2-c2ccccc21 (centres undefined) -2.34%
Cc1n[nH]c(=S)n1-c1cccc(Cl)c1 -6.91%
CCN(CC)CCNC(=O)c1cn(CC)c2cc(N3CCN(C)CC3)c(F)cc2c1=O 25.1%
CCn1cc(C(=O)NCc2ccc3c(c2)OCO3)c(=O)c2cc(F)c(N3CCN(C)CC3)cc21 6.63%
CCN(CC)CCCNC(=O)c1cn(CC)c2cc(N3CCN(C(=O)c4ccco4)CC3)c(F)cc2c1=O 14.4%
CC1(C)S/C(=N/N=C/c2cccs2)NC1=O 0.99%
Cc1ccc(C)c(N2CCN(c3ccc([N+](=O)[O-])cn3)CC2)c1 1.13%
Cn1c(CNC(=O)c2ccc3c(c2)OCO3)nnc1SCC(=O)Nc1ccc(F)cc1 2.02%
COc1ccc(Br)cc1CN(C)C(=O)c1ccccc1OCc1c(C)noc1C -8.01%
Cc1ccc(N(CC(=O)NC2CCCCC2)S(=O)(=O)c2c(C)noc2C)cc1 6.34%
CC(O)CNCCNCc1c(OCc2ccccc2)ccc2ccccc12 (centres undefined) 32.8%
CC(C)(CO)NCc1c(OCc2ccc(Cl)cc2)ccc2ccccc12 -7.49%
COc1ccc(S(=O)(=O)N2CCC(NC(=O)C3CCCCC3)CC2)cc1 4.35%
Cc1ccc(-c2ccc(=O)n(CC(=O)NCc3ccco3)n2)cc1 6.56%
COc1ccc(NC(=O)C2CCN(S(=O)(=O)c3ccc(OC)c(OC)c3)CC2)c(OC)c1 5.61%
CCOC(=O)c1cnc(-c2ccccc2O)nc1Cl 3.92%
CCOC(=O)C(=O)Nc1ccccc1C(=O)OCC 9.09%
C[C@@H]1CC=C[C@H]2[C@H]1C(=O)N(Cc1ccccc1)[C@H]2c1ccc(-c2ccc(F)cc2)cc1F -3.92%
Cc1cc(C)c2[nH]c(=O)c(C(c3nnnn3CC3CCCO3)N3CCCC(C)C3)cc2c1 (centres undefined) -1.81%
O=[N+]([O-])c1ccc(Cl)cc1Sc1nc2ccccc2o1 0.44%
O=[N+]([O-])c1ccc(CSc2nc3ccccc3o2)cc1 8.78%
O=S(=O)(Nc1nccs1)c1cnc(Cl)c(Br)c1 -2.83%
Cc1cc(C(=O)CN2C(=O)NC3(CCCc4ccccc43)C2=O)c(C)n1Cc1cccs1 (centres undefined) 8.89%
CSCCC(NC(=O)c1cccc([N+](=O)[O-])c1)C(=O)OCC(=O)N1CCCC1=O (centres undefined) 1.97%
CCN=C1SC(CC(=O)NC2CCCCC2)C(=O)N1CC (centres undefined) 8.13%
Clc1ccc(C[n+]2cc(-c3ccccc3)n3c2CCCCC3)c(Cl)c1 8.08%
Cc1ccc(C[n+]2cc(-c3ccc(Cl)cc3)n3c2CCC3)cc1 31.5%
Clc1ccc(-c2c[n+](Cc3cccc(Cl)c3)c3n2CCC3)cc1 5.53%
Cc1ccc(-c2c[n+](Cc3ccc(Cl)cc3)c3n2CCC3)cc1 -4.34%
COC(=O)C(C)(C(=O)OC)c1ccc(C(F)(F)F)cc1[N+](=O)[O-] -5.58%
C=CCN1C(=O)C(CC(=O)Nc2ccc(OCC)cc2)N(Cc2ccccn2)C1=S (centres undefined) -2.55%
Cc1ccc(NC(=S)N2CCOCC2)c(C)c1 -0.67%
CN1C(=O)C(O)(CC(=O)c2cccs2)c2ccccc21 (centres undefined) -3.39%
O=C1C(=O)N(CC2CCCO2)C(c2ccccc2[N+](=O)[O-])/C1=C(/O)c1ccccc1 (centres undefined) 2.01%
CC1(C)CC(=O)C2=C(C1)OC(c1ccncc1)C(C#N)=C2N (centres undefined) -4.82%
O=C(NC1CCCCC1)C1CCN(c2cnccn2)CC1 17.7%
O=C(NC(Cc1ccccc1)C(=O)NCc1ccccn1)c1ccco1 (centres undefined) 1.32%
Cc1ccc(Cn2c(N)nc3ccccc32)cc1 11.5%
Nc1nc2ccccc2n1CCOc1ccc(Cl)cc1 11.6%
Nc1nc2ccccc2n1CCOc1ccc(F)cc1 10.1%
CCn1c(N)nc2ccccc21 5.85%
CC(NC(=O)c1ccco1)C(=O)OCC(=O)c1ccc(Cl)s1 (centres undefined) -10.8%
CN1C(C(=O)Nc2ncccn2)=C(O)c2ccccc2S1(=O)=O 5.72%
COc1cc(C(=O)NCc2nnc(SCC(=O)Nc3cc(C)on3)o2)cc(OC)c1OC -1.06%
CCOC(CNC(=O)Cn1nc(Cc2ccncc2)c2ccccc2c1=O)OCC 1.12%
Cc1ccccc1/C=N/Nc1nc2ccccc2[nH]1 -7.4%
CCN(CC)c1ccc(/C=N/Nc2ccccc2)c(O)c1 7.3%
COc1ccc(O)c(/C=N/Nc2nc3ccccc3[nH]2)c1 -9.48%
CCN(CC)c1ccc(/C=N/Nc2nc(C)cc(=O)[nH]2)c(O)c1 6.35%
CC1=C(C(N)=O)C(c2ccccn2)n2nc(SCc3ccccc3)nc2N1 (centres undefined) 1.82%
CCCCSc1nc2c(=O)[nH][nH]c(=O)c2n1Cc1ccccc1 -7.79%
Cc1ccc(NC(=O)NNC(=O)c2ccccc2)cc1 3.02%
C#CCOCCOCCOCCNc1nc(N2CCOCC2)nc(N2CCN(C(=O)CCCCCCCCCCNC(=O)[C@H]([C@@H](C)CC)n3cc(CCCCN=C(N)N)nn3)CC2)n1 11.5%
C#CCOCCOCCOCCNc1nc(N2CCN(C(=O)CCCCCCCCCCNC(=O)[C@@H](CCSC)n3cc(CCO)nn3)CC2)nc(N2CCN(C(=O)CCCCCCCCCCNC(=O)[C@H]([C@@H](C)CC)n3cc(CCCCN=C(N)N)nn3)CC2)n1 4.22%
C#CCOCCOCCOCCNc1nc(N2CCN(C(=O)CCCCCCCCCCNC(=O)[C@H]([C@@H](C)CC)n3cc(CCCCN=C(N)N)nn3)CC2)nc(N2CCN(C(=O)CCCCCCCCCCNC(=O)[C@H](CCCCN)n3cc(C)nn3)CC2)n1 24.6%
C#CCOCCOCCOCCNc1nc(N2CCN(C(=O)CCCCCCCCCCNC(=O)[C@H]([C@@H](C)CC)n3cc(CCCCCN)nn3)CC2)nc(N2CCN(C(=O)CCCCCCCCCCNC(=O)[C@H]([C@@H](C)CC)n3cc(CCCCN=C(N)N)nn3)CC2)n1 11.9%
C#CCOCCOCCOCCNc1nc(N2CCN(C(=O)CCCCCCCCCCNC(=O)[C@H](CO)n3cc(CCCSC)nn3)CC2)nc(N2CCN(C(=O)CCCCCCCCCCNC(=O)[C@H](CCCN=C(N)N)n3cc(C[C@@H](C)CC)nn3)CC2)n1 4.93%
C#CCOCCOCCOCCNc1nc(N2CCN(C(=O)CCCCCCCCCCNC(=O)[C@H]([C@@H](C)CC)n3cc(CCCCN=C(N)N)nn3)CC2)nc(N2CCN(C(=O)CCCCCCCCCCNC(=O)[C@H](CCCCN)n3cc(C[C@@H](C)CC)nn3)CC2)n1 21.5%
Cc1cc(C)nc(-n2nc(C)cc2NC(=O)CNCc2ccccc2)n1 1.3%
COC(=O)c1ccc(COc2ccc(/C=N/Nc3nc(C)cc(=O)[nH]3)cc2)cc1 2.45%
Cc1ccc(N2C(=O)c3cccc4c(Oc5ccccc5[N+](=O)[O-])ccc(c34)C2=O)c(C)c1 -0.66%
